Experimental findings from PubChem BioAssay (Tox21) are described below.

Test [1] can be described thus: A CellTox Green Cytotoxicity Assay to monitor cytotoxicity in HepG2 cells - 24 hour (AID 1224878). Note: nearly all actives have a fitted effect of over 45% in size. Note: potency is the fitted concentration of half-maximal effect. In outline: (§1)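 HepG2 cells were seeded together with the CellTox Green dye at 600 cells/well, left 5 h at 37 C/5% CO2, then given compounds in DMSO. Fluorescence from dye bound to dead-cell DNA was read repeatedly over 40 h of treatment at 37 C.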
The nature of test [2]: A CellTox Green Cytotoxicity Assay to monitor cytotoxicity in HepG2 cells - 40 hour (AID 1224879). Note: nearly all actives have a fitted effect of over 40% in size. Note: potency is the fitted concentration of half-maximal effect. In outline: as §1
The nature of test [3]: qHTS RealTime-Glo MT Cell Viability Assay in HEK293 cells - 0 hour (AID 1224880). Note: top concentration of the series differs between compounds; nearly all actives have a fitted effect of over 45% in size. In outline: (§2)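 HEK293 cells mixed with RealTime-Glo reagents (NanoLuc plus cell-permeant prosubstrate) at 600 cells/well, preincubated 5 h at 37 C/5% CO2, then given 23 nL compound in DMSO. Nonlytic luminescence from viable cells was read at 0, 8, 16, 24, 32 and 40 h.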
A general note: qHTS replaces the single test concentration by a dilution series.

Test [4] can be described thus: A CellTox Green Cytotoxicity Assay to monitor cytotoxicity in HEK293 cells - 32 hour (AID 1224881). Note: nearly all actives have a fitted effect of over 40% in size. In outline: (§3)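 HEK293 cells premixed with CellTox Green dye were seeded at 600 cells/well and left 5 h at 37 C/5% CO2 before pin transfer of 23 nL compound in DMSO. Fluorescence from dye bound to dead-cell DNA was read during 40 h treatment.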
A short description of test [5]: A CellTox Green Cytotoxicity Assay to monitor cytotoxicity in HepG2 cells - 0 hour (AID 1224882). Note: nearly all actives have a fitted effect of over 35% in size. An outline of the steps: as §1
Test [6] in a line: A CellTox Green Cytotoxicity Assay to monitor cytotoxicity in HepG2 cells - 32 hour (AID 1224883). Note: nearly all actives have a fitted effect of over 50% in size. Note: potency is the fitted concentration of half-maximal effect. An outline of the steps:
as §1

Test [7] can be described thus: A CellTox Green Cytotoxicity Assay to monitor cytotoxicity in HEK293 cells - 8 hour (AID 1224884). Note: nearly all actives have a fitted effect of over 35% in size. In outline: as §3
Test [8] can be described thus: qHTS RealTime-Glo MT Cell Viability Assay in HepG2 cells - 16 hour (AID 1224885). Note: nearly all actives have a fitted effect of over 50% in size. An outline of the steps: (§4)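 Viability was tracked continuously by NanoLuc luminescence from prosubstrate reduced by living HepG2 cells, at successive time points over 40 h of compound exposure. Cells with reagent were preincubated 5 h at 37 °C before compound addition.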
A short description of test [9]: qHTS RealTime-Glo MT Cell Viability Assay in HEK293 cells - 24 hour (AID 1224886). Note: top concentration of the series differs between compounds; nearly all actives have a fitted effect of over 50% in size. In outline: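 Viability tracked continuously by luminescence as live cells reduce a prosubstrate for NanoLuc; HEK293 cells preincubated 5 h, compound-treated at 37 C, and read at 0, 8, 16, 24, 32 and 40 h.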
The nature of test [10]: qHTS RealTime-Glo MT Cell Viability Assay in HEK293 cells - 8 hour (AID 1224887). Note: top concentration of the series differs between compounds; nearly all actives have a fitted effect of over 50% in size. In outline:
as §2

A short description of test [11]: A CellTox Green Cytotoxicity Assay to monitor cytotoxicity in HEK293 cells - 16 hour (AID 1224888). Note: nearly all actives have a fitted effect of over 35% in size. In outline: as §3
The nature of test [12]: A CellTox Green Cytotoxicity Assay to monitor cytotoxicity in HepG2 cells - 8 hour (AID 1224890). Note: nearly all actives have a fitted effect of over 45% in size. An outline of the steps: as §1
The nature of test [13]: qHTS assay to identify small molecule antagonists of the estrogen receptor alpha (ER-alpha) signaling pathway using the BG1 cell line in the presence of 0.1 nM 17-beta-estradiol - cell viability counter screen (AID 1259241). Note: nearly all actives have a fitted effect of over 40% in size. In outline:
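VM7Luc4E2 cells (endogenous full-length ER-alpha, 4xERE-luciferase), cultured 5 days in charcoal-stripped serum, exposed to compounds with 0.1 nM 17beta-estradiol (final) for 22 hr at 37C. Viability read in same wells as live-cell protease fluorescence after 30 min.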

Test [14] can be described thus: qHTS assay to identify small molecule antagonists of the androgen receptor (AR) signaling pathway using the MDA cell line in the presence of 0.5 nM R1881 - cell viability counter screen (AID 1259242). Note: nearly all actives have a fitted effect of over 45% in size. An outline of the steps: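 MDA-kb2 cells (human breast carcinoma, stably carrying MMTV-luciferase reporter) were exposed to compounds with 0.5 nM R1881 (final) for 16 hr at 37C, 0% CO2; viability then read as live-cell protease fluorescence (CellTiter-Fluor, 30 min) in the same wells.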

Test [15] has as its target Estrogen receptor (Homo sapiens) (UniProt P03372). Put plainly: qHTS assay to identify small molecule antagonists of the estrogen receptor alpha (ER-alpha) signaling pathway using the BG1 cell line in the presence of 0.1 nM 17-beta-estradiol (AID 1259244). Note: nearly all actives have a fitted effect of over 50% in size. In outline:
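VM7Luc4E2 cells (endogenous full-length ER-alpha, stable 4xERE-luciferase) were grown 5 days in phenol red-free medium with charcoal-stripped FBS, then exposed 22 h at 37C to compounds plus 0.1 nM (final) 17beta-estradiol; ONE-Glo luminescence read-out.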

A short description of test [16]: qHTS assay to identify small molecule HDAC inhibitors (AID 1259364). An outline of the steps:
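Wild-type HCT-116 cells were plated overnight, exposed to compounds for 2 h at 37 °C, then given HDAC-Glo class I/II luminogenic reagent for 30 min at room temperature before luminescence was read.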

Test [17] can be described thus: qHTS assay to identify small molecule HDAC inhibitors - cell viability counter screen (AID 1259365). In outline: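 Wild-type HCT-116 cells, 1,500/well, cultured overnight, then compound-treated 2 h at 37 C. Viability measured as ATP luminescence with CellTiter-Glo after 30 min at room temperature.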
Test [18] can be described thus: qHTS RealTime-Glo MT Cell Viability Assay in HepG2 cells - 0 hour (AID 1224889). Note: nearly all actives have a fitted effect of over 50% in size. An outline of the steps: as §4
A short description of test [19]: qHTS assay to identify small molecule phospholipidosis (PLD) inducers (AID 1259344; active = well fitted curve in the direction sought with a large enough effect; an effect the other way counts as inactive or inconclusive). An outline of the steps:
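HepG2 cells on collagen I, attached 4 h at 37 C, were co-treated with compound and LipidTOX Red dye for 24 h at 37 C, then fixed with paraformaldehyde plus Hoechst 33342 and imaged by high-content microscopy for phospholipid accumulation.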

Values without a mark were called inactive. Inconclusive results are not listed. Calls of active or inactive are those of the source. Unless noted, calls come from the whole dose curve; as a rule, active = well fitted curve in the direction sought with a large enough effect in the repeat runs; inconclusive = weak or mixed curves; inactive = no such curve, though single readings can be large; an effect the other way counts as inactive or inconclusive. Non-standard residues stand in square brackets, D forms with d. Residues, ends and D or L forms follow the SMILES beside them. *: point of attachment. Sta = CC(C)C[C@H](N)[C@@H](O)CC(=O)O; Isovaleryl = CC(C)CC(=O)*
% is set by controls: 0 for no effect and ±100 for the full control effect.

Chain of Estrogen receptor (Homo sapiens) (P03372 whole entry, looked up): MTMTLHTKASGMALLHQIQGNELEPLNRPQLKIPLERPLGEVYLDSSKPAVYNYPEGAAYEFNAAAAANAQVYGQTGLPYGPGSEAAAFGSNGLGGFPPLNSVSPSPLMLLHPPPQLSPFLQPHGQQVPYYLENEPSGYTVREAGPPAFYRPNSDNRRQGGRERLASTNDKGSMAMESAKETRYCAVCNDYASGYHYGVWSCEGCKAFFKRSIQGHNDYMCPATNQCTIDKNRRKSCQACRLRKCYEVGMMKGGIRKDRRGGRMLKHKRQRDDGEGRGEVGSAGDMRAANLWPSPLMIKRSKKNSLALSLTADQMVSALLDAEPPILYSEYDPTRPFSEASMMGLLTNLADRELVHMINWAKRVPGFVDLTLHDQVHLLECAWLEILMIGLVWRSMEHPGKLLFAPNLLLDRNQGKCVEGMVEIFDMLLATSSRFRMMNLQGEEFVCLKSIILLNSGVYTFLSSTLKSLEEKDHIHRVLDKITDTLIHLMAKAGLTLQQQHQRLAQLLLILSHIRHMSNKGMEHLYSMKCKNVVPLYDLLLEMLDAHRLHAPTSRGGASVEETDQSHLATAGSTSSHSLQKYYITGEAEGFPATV

Regarding `CC/C=C\CCCCCCCCCCOC(C)=O`, the Potency result in test [1], in test [2], in test [3], in test [4], in [5] and in test [6] was “inactive” throughout. For the same compound, the Potency result in test [7], in test [11], in [12] and in [16] was “inactive” in each case. Moreover, the result in [8], in [9], in test [10], in test [13], in test [14] and in test [15] was inactive. In addition, in [17], the compound was classed as inactive.
As to `CCCCN(CCCC)CCCCCCN(CCCC)CCCC`, the Potency result in [1], in test [2], in test [3], in [4], in test [5] and in test [6] was “inactive” each time. Further, the Potency entry in test [7], in test [11], in [18], in test [12] and in test [16] was “inactive” in each case. The call in test [8], in test [10], in test [13], in [14], in [15] and in [17] was inactive.
Consider `CCOC(=O)CC`, for which the Potency result in test [1], in test [2], in [3], in test [4], in test [5] and in [6] was “inactive” throughout. The Potency result in test [7], in test [11], in test [18], in test [12] and in [16] was “inactive” each time. Besides, the result in [8], in test [10], in test [13], in test [14], in test [15] and in [17] was inactive.
Turning to `CC(=O)OC/C=C(/C)CCC=C(C)C`, the Potency entry in test [1], in test [2], in test [3], in [4], in test [5] and in test [6] was “inactive” in each case. Also, the Potency entry in test [7], in test [11], in test [18], in test [12] and in test [16] was “inactive” in each case. Also, the call in [8], in test [10], in [13], in [14], in test [15] and in [17] was inactive.
Take `CC(C)CC(=O)N[C@H](C(=O)N[C@H](C(=O)N[C@@H](CC(C)C)[C@@H](O)CC(=O)N[C@@H](C)C(=O)N[C@@H](CC(C)C)[C@@H](O)CC(=O)O)C(C)C)C(C)C` (Isovaleryl-VV[Sta]A[Sta]-OH): the Potency result in test [1], in test [2], in [3], in test [4], in test [5] and in test [6] was “inactive” throughout. Moreover, the Potency entry in [7], in test [11], in [18] and in test [19] was “inactive” each time. Moreover, the compound was called inactive in test [8], in test [9], in test [10], in test [13], in [14] and in test [17].
For the compound `c1cc2ccc3ccc4ccc5cccc6c(c1)c2c3c4c56`, the cytotoxicity in [1] is -19.8% [at 2.72 µM]; in test [5], -21.2% [at 2.72 µM]. Besides, the cytotoxicity increase in test [2] was -16.7% [at 2.72 µM]; in [4] it was -14.8% [at 2.72 µM]; in [6] it was -14.8% [at 2.72 µM]; in test [7], -10.4% [at 2.72 µM]; in test [12], -16.5% [at 2.72 µM]. For the same compound, the activity change, negative = cytotoxicity is -3.02% [at 2.72 µM] in test [3]; -6.75% [at 2.72 µM] in test [10]; 3.24% [at 2.72 µM] in test [18]; 10.7% [at 3.27 µM] in test [13]; 2.08% [at 3.27 µM] in test [17]. In [8], the activity change, negative = cytotoxic was 0.567% [at 2.72 µM]. Besides, in test [11], the activity change is -11.1% [at 2.72 µM, hits give high values]. Besides, in [14], the viability change, negative = cytotoxic is 1.62% [at 3.26 µM]. Moreover, the activity change, negative = inhibition in test [16] is -0.743% [at 3.27 µM].
Take `Cc1cc(O)c(Cl)cc1C`: the Potency in [1], in [2] and in test [6] was 49 µM (active) each time. The Potency entry in test [3], in [4], in test [5], in [7], in test [11] and in [18] was “inactive” throughout. For the same compound, the Potency entry in test [16] was “inactive”. For the same compound, the compound was classed as inactive in test [8], in test [9], in test [10], in test [13], in test [15] and in test [17].
